Data from PubChem BioAssay (NCI).
The panel holds about 83,000 compounds, 20% with a hit somewhere; the sample as a whole holds those more often.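 48-hour exposure, single concentration, 96-well plates; percent growth endpoint where 0 means no net growth. Active: below 10.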 Values without a mark were called inactive. Calls of active or inactive are those of the source.

Assays:
Assay in all cases: NCI-60 one-dose screen, 48 h (100 = growth as untreated, 0 = no growth, -100 = all killed)
Settings in all cases: 10 µM unless noted
NCI-H23 lung = tested on: NCI-H23 lung
NCI-H226 lung = tested on: NCI-H226 lung
NCI-H322M lung = tested on: NCI-H322M lung
HOP-62 NSCLC = tested on: HOP-62 NSCLC
NCI-H460 lung = tested on: NCI-H460 lung
NCI-H522 lung = tested on: NCI-H522 lung
A549/ATCC NSCLC = tested on: A549/ATCC NSCLC
786-0 renal = tested on: 786-0 renal
COLO 205 colon = tested on: COLO 205 colon
DU-145 prostate = tested on: DU-145 prostate
K-562 leukemia = tested on: K-562 leukemia
MALME-3M melanoma = tested on: MALME-3M melanoma
MDA-MB-231 breast = tested on: MDA-MB-231 breast
RXF 393 renal = tested on: RXF 393 renal
SF-268 CNS = tested on: SF-268 CNS
SF-295 CNS = tested on: SF-295 CNS
SF-539 CNS = tested on: SF-539 CNS
UACC-257 melanoma = tested on: UACC-257 melanoma
M14 melanoma = tested on: M14 melanoma

Row | Structure (SMILES) | growth (NCI-H23 lung) | growth (NCI-H226 lung) | growth (NCI-H322M lung) | growth (HOP-62 NSCLC) | growth (NCI-H460 lung) | growth (NCI-H522 lung) | growth (A549/ATCC NSCLC) | growth (786-0 renal) | growth (COLO 205 colon) | growth (DU-145 prostate) | growth (K-562 leukemia) | growth (MALME-3M melanoma) | growth (MDA-MB-231 breast) | growth (RXF 393 renal) | growth (SF-268 CNS) | growth (SF-295 CNS) | growth (SF-539 CNS) | growth (UACC-257 melanoma) | growth (M14 melanoma)
1 | N#Cc1c(Nc2ccccc2)nn2c(-c3ccc([N+](=O)[O-])cc3)ccnc12 | 100% | 104% | 102% | 109% | 99.3% | 94.8% | 94.4% | 98.3% | 107% | 109% | 112% | 104% | 102% | 90.3% | 100% | 104% | 100% | 95.3% | 106%
2 | O=C(CSc1nnc(-c2ccc(Cl)cc2)n1-c1ccccc1)Nc1cccc(Cl)c1 | 49.5% | 46.3% | 55.5% | 104% | 47.9% | 69.8% | 25.7% | 28.1% | 82.1% | 64.6% | 61.9% | 75.9% | 36.3% | 70.8% | 76.1% | 27.2% | 50.9% | 90.4% | 72.8%
3 | CNCc1cccc2c1OCCCCCCC(C)(O)CC(C)(C)S(=O)(=O)c1ccc(cc1)-c1cnc(N)c(n1)C(=O)N2 (configuration not stated) | 9.01% (active) | 43.5% | 46.2% | 59.2% | -56.3% (active) | -66.8% (active) | 11.4% | -11.9% (active) | -48.2% (active) | 9.36% (active) | -29.3% (active) | -58.7% (active) | -6.41% (active) | -90.7% (active) | 13.2% | 10.9% | -72% (active) | 18.1% | -88.9% (active)
4 | COc1cccc2c1CN(C(=O)c1ccc(O)c(C(=O)N3Cc4ccc(OCCC[P+](c5ccccc5)(c5ccccc5)c5ccccc5)cc4C3)c1)C2 | 75.4% | 86.9% | 99.1% | 102% | 61.4% | 78% | 101% | 103% | 54% | 89.1% | 22.6% | 70.8% | 86.9% | 104% | 80.5% | 76.3% | 64.4% | 44.8% | 89.3%
5 | COc1ccc(C(=O)CSc2nc3c(c(Nc4ccc(S(N)(=O)=O)cc4)n2)CCCC3)cc1 | 88.1% | 98% | 107% | 115% | 91.2% | 91.4% | 92.7% | 101% | 108% | 93.6% | 72.7% | 103% | 88.1% | 82.5% | 108% | 90.6% | 83.1% | 109% | 104%
6 | CCN(CC)c1ccc(NC2=C(Cl)C(=O)c3nc(C)ccc3C2=O)cc1 | -10.3% (active) | 87.9% | 109% | 130% | 100% | -44.3% (active) | 100% | 60.6% | 101% | 87.9% | 0.916% (active) | -11.1% (active) | -46.5% (active) | -95.1% (active) | 90.8% | 105% | 102% | -57.7% (active) | 40.4%
7 | CN1CCN(c2nc(-c3csc(-c4ccccc4)n3)cc3ccccc23)CC1 | 66.7% | 97.7% | 72.9% | 70.2% | -26.1% (active) | 37.1% | 53.8% | 46.4% | -84.4% (active) | 30.8% | -35.1% (active) | 49% | 38.4% | -4.62% (active) | 53% | 74.7% | 57.5% | 46.6% | -70.8% (active)
8 | O=c1c2ccccc2nc(COc2ccccc2)n1NS(=O)(=O)c1ccc(Cl)cc1 | 82.8% | 83% | 82.9% | 75% | 96.1% | 69.4% | 86% | 107% | 95% | 100% | 47.3% | 82.1% | 67.4% | 97% | 88.6% | 97.2% | 86.9% | 91.2% | 74.2%
